ALDH1A1 block – inhibitors of human aldehyde dehydrogenase 1A1. Purified ALDH1A1, NADH fluorescence, propionaldehyde substrate. Potency, µM (titrated, usually from 75.3 µM), without a hit: top-dose activity, negative = inhibition, actives largely listed as inhibitors. 7.3% of 220,000 active. AID 1030; active = well fitted inhibition curve with a large enough effect, not every such curve was filed as active; inconclusive = small, poorly fitted or top-dose-only effect, or another doubt; inactive = no such curve, though single readings can be large or run the other way;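 also: plate controls were no enzyme wells and a reference inhibitor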
Target sequence (P00352 whole entry, looked up): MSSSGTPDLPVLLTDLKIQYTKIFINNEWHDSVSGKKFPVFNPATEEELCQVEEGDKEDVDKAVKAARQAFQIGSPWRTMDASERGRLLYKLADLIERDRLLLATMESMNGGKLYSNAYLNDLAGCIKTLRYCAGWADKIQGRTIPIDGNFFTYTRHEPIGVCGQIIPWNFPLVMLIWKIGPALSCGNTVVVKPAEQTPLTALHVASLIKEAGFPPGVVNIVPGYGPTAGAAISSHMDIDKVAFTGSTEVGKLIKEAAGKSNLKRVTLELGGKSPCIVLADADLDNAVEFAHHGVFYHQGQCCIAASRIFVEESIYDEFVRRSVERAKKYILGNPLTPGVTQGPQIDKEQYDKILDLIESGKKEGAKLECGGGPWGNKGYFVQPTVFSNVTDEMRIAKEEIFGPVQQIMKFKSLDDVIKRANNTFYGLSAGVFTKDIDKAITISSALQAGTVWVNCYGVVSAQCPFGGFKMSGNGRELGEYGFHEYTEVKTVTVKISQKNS
Lamin A splicing – modulators of lamin A splicing; HeLa LMNA splicing GFP/RFP minigene ratio, 48 h; Potency, µM (titrated, usually from 46.1 µM), without a hit: top-dose ratio change, negative = inhibition, actives largely listed as inhibitors; 0.01% of 200,000 active; AID 1487; active = well fitted inhibition curve with a large enough effect in the signal ratio, with a control signal flat, not every such curve was filed as active; inconclusive = small, poorly fitted or top-dose-only effect, or effect the other way, or a change in a side signal; the % refers to the signal ratio; also: % is scaled to controls: 0 for no effect and ±100 for the full control effect
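S3 HeLa stable clones carrying a lamin A-EGFP splicing minigene plus DsRed2 were seeded at 600 cells/well in Opti-MEM with 2% FBS, pin-dosed and incubated 48 h at 37°C. Acumen cytometry (488 nm) gave the GFP/RFP total-intensity ratio.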
HPGD inh – inhibitors of human 15-hydroxyprostaglandin dehydrogenase (HPGD); P15428; Potency, µM, for the others: at the top dose activity change, negative = inhibition, hits mostly inhibitors; purified HPGD, NADH fluorescence kinetic, PGE2 substrate; 4.3% of 150,000 active; active = well fitted inhibition curve with a large enough effect, not every such curve was filed as active; inconclusive = small, poorly fitted or top-dose-only effect, or another doubt; inactive = no such curve, though single readings can be large or run the other way; also: % is scaled to controls: 0 for no effect and ±100 for the full control effect
Target sequence (P15428 whole entry, looked up): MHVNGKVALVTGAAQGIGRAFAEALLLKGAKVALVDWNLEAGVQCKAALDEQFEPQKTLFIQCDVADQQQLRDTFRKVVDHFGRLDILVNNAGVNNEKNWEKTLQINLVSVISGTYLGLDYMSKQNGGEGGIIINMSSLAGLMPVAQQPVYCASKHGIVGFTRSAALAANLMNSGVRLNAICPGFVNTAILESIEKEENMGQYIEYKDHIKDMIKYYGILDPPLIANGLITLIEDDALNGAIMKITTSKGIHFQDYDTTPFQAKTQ
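20 nM HPGD preincubated 15 min at room temperature with compound in 50 mM Tris-HCl pH 8, 0.01% Tween 20. Started with 1 mM NAD+ and 30 uM prostaglandin E2; NADH fluorescence (360/450 nm) read 5 times over 30-s intervals, last minus first.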
KinaseGlo FLuc – blocks Kinase-Glo luciferase, a counter-screen artifact | Potency, µM (series often up to 38.3 µM), without a hit: top-dose activity change, negative = inhibition, actives largely listed as inhibitors | AID 1379 | Kinase-Glo luciferase, ATP luminescence, 8 min | 0.28% of 200,000 active; also: % is scaled to controls: 0 for no effect and ±100 for the full control effect; nearly all actives have a fitted effect of over 60% in size
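Inhibition of Kinase-Glo luciferase light generation was assessed at 10 uM ATP in pH 7.2 imidazole buffer, with luminescence measured after eight minutes at ambient temperature.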
HTT ATP protect – Huntington cell model cytoprotection by ATP luminescence. Potency, µM (highest dose often 56.4 µM), for the others: cytoprotection (ATP increase), most hits filed as activators. 0.14% of 230,000 active. AID 1471. PC12 HTT-Q103 induced, cytoprotection, ATP luminescence, 40 h; also: % of control where 0% means no effect; nearly all actives have a fitted effect of over 45% in size
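Readout: ATPlite luminescence (ATP level). Model: stable PC12, inducible Htt exon1 Q103-GFP. Inducer: tebufenozide, 100 nM final. Compounds: dose series. No G418 in medium.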
HttQ103 aggreg – inhibitors of mutant huntingtin aggregate formation in PC12 cells; AID 1688; Potency, µM (top dose mostly 46.1 µM), without a hit: top-dose activity change, negative = inhibition, actives largely listed as inhibitors; 1.1% of 220,000 active; PC12 HttQ103-GFP aggregates, Acumen cytometry, 40 h; also: % is scaled to controls: 0 for no effect and ±100 for the full control effect; nearly all actives have a fitted effect of over 60% in size
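Read-out: GFP aggregate count by laser scanning cytometer (488 nm excitation, 500-530 nm emission, 1–25 µm objects >6 SD above background). Cells: PC12, inducible HTTex1-Q103-GFP, 100 nM tebufenozide; compounds titrated.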
Starred values were filed as active, the others as inactive; ? = inconclusive; / = not tested or not shown; [ ] = another dose, or the depositor's remark. Most compounds without a hit are left out; they make up all but 9% or so of the library. Unless noted, calls follow the shape of the dose curve; as a rule, active = well fitted curve in the direction sought with a large enough effect; inconclusive = small, poorly fitted or top-dose-only effect, or another doubt; inactive = no such curve, though single readings can be large; an effect the other way counts as inactive or inconclusive. Potency is read from the fitted curve at half-maximal effect.

SMILES	ALDH1A1 block	Lamin A splicing	HPGD inh	KinaseGlo FLuc	HTT ATP protect	HttQ103 aggreg
COc1ccc(-n2c(-c3ccccc3)nnc2-c2ccc(Cl)cc2)cc1	1%	?	-17%	-2%	4%	13%
CNC(=S)N1N=C(c2ccc(C)cc2)CC1c1ccc(N(C)C)cc1 (configuration not stated)	25µM*	/	/	-1%	/	18%
CCn1c(C)nc2cc(C(=O)n3cc(C(=O)c4cc(F)ccc4O)cn3)ccc21	1.4µM*	5%	?	-5%	0%[10 µM]	-15%
CCOC(=O)c1c(C)oc2cc(Cl)c(O)c(CN(C)C)c12	/	/	/	/	6%[10 µM]	19%[9.22 µM]
COc1ccc(-n2c(Cc3cccn3C)nnc2SCC(=O)Nc2cccc(C)c2C)cc1	14µM*	-8%	-11%	4%	-1%	13%
CC(C)(C)c1nnc(NC(=S)Nc2ccccc2)s1	25µM*	?	/	4%	14%[10 µM]	32%[9.22 µM]
Cc1cccc(NC(=O)c2cc(NC(=O)C3CC=CCC3C(=O)O)ccc2N2CCOCC2)c1 (configuration not stated)	3.2µM*	-12%	-3%	2%	43%[10 µM]	-10%
CC(=O)Cc1nsc(NC(=O)c2ccc(F)cc2)n1	2%	/	/	2%	-11%[10 µM]	-5%[9.22 µM]
Cc1ccsc1C1NC(=O)c2c(sc3c2CCCC3)N1 (configuration not stated)	?	-1%	?	-8%	21%[10 µM]	28µM*
O=C(NCC1CCCO1)c1csc(Nc2cccc3ccccc23)n1 (configuration not stated)	-9%	?	/	13µM*	34%[10 µM]	-16%[9.22 µM]
O=C(c1ccco1)N1CCC2(CCN(Cc3ccccc3)CC2)CC1	18µM*	/	1%	-3%	13%	/
Cc1cccc(CNc2cc(-c3ccoc3)ncn2)c1	?	?	20µM*	-3%	13%	/
CCN(CC)c1ccc(C=Nc2ccc(N(C)C)cc2)c(O)c1	?	-7%	-2%	-7%	-11%	?
O=Cc1ccc(Sc2nnc(-c3ccccc3)o2)c([N+](=O)[O-])c1	7.9µM*	?	14µM*	-3%	-10%	?
CCOC(=O)c1c(C2CC2)csc1NC(=O)COC(=O)c1cc(OC)c(OC)cc1[N+](=O)[O-]	-4%	-8%	-17%	-1%	9%[10 µM]	7%
COc1ccc(-c2coc3cc(O)ccc3c2=O)cc1	-2%	/	?	-7%	?	/
Cc1cccc(CCNC(=O)CN(C)S(=O)(=O)c2ccc3c(c2)c(=O)n(C)c(=O)n3C)c1	-8%	3%	-11%	-2%	-10%	-21%
CC(=O)Nc1nonc1-n1nnc(C(=O)NCc2ccccc2)c1C	11µM*	14%	?	-2%	0%[1.9 µM]	6%
Cc1ccc(C(C(=O)NC(C)(C)C)N(C(=O)c2csnn2)C2CC2)cc1 (configuration not stated)	10%	-6%	0%	2%	12%[10 µM]	-10%
COc1ccc(N=Cc2cc3c(cc2O)OC(N)=C(C#N)C3c2ccccc2)cc1 (configuration not stated)	-4%	?	-15%	-1%	7%[1.9 µM]	7.9µM*
O=C(CNC(=O)/C=C/c1ccccc1)N=Nc1c(O)n(Cc2ccccc2)c2ccccc12	3.5µM*	-7%	-12%	6%	27%[10 µM]	-2%
COc1cc2c(cc1NC(=O)CSc1nnc(Cc3cccs3)n1C)oc1ccccc12	14µM*	1%	-17%	3%	5%[10 µM]	1%
Cc1cccc(C(C)C)c1NC(=O)COC(=O)COc1ccc2c(C)cc(=O)oc2c1	?	-9%	?	1%	13%[1.9 µM]	-11%
CC(=O)N(/N=C/c1ccc([N+](=O)[O-])o1)c1nc2ccccc2c(=O)n1-c1ccccc1	/	/	/	/	1%[10 µM]	7%[9.22 µM]
Cc1ccc(C(=O)NCC(=O)Nc2ccccc2C(F)(F)F)cc1	20%	-15%	-11%	-1%	-11%[10 µM]	-8%
SMILES	ALDH1A1 block	Lamin A splicing	HPGD inh	KinaseGlo FLuc	HTT ATP protect	HttQ103 aggreg
COc1ccccc1N1CCN(CCC(=O)Nc2ccc3c(c2)OCO3)CC1	-3%	4%	-8%	0%	-36%	3%
CCOP(=O)(OCC)C(Nc1ccc(C(=O)O)cc1)c1ccccc1 (configuration not stated)	/	/	/	/	21%[10 µM]	1%[9.22 µM]
Cc1ccc(C(=O)/C=C/C(=O)O)cc1	0.45µM*	?	?	2%	-32%[10 µM]	?
CC1(C)C(=O)Nc2ccccc2N1C(=O)COC(=O)C1CCCCC1	?	-6%	2%	-3%	2%	28%
COCCNCc1ccccc1	14%	-1%	-3%	-3%	-3%	10%
COc1ccc(C(=O)C(OC(=O)c2ccccc2Cl)c2ccccc2)cc1 (configuration not stated)	?	-16%	-8%	1%	-35%[10 µM]	-8%
CCCCNC(=O)c1onc(CCl)c1C(=O)OC	14µM*	?	-15%	1%	-87%	?
COc1ccc(NC(=S)N(CCN(C)C)C(C)c2ccco2)cc1 (configuration not stated)	13%	-14%	-4%	0%	-18%[10 µM]	-14%
Cc1c(Br)c([N+](=O)[O-])nn1CCCC(=O)Nc1sc2c(c1C(N)=O)CCC(C)C2 (configuration not stated)	25µM*	-5%	11µM*	1%	-7%[10 µM]	5%
CC1CCN(C(=O)c2cc(F)c(F)cc2Cl)CC1	3%	-9%	13µM*	2%	-2%[10 µM]	-10%
Cc1c(C(c2ccc(N(C)C)cc2)c2c(C)n(C)n(-c3ccccc3)c2=O)c(=O)n(-c2ccccc2)n1C	18µM*	/	/	-9%	-31%	-4%
Cc1cc(-c2ccccc2)nc(SCc2ccc(C(=O)O)o2)n1	3%	3%	-8%	-4%	3%[1.9 µM]	7%
C=CC(=O)NC(C)C	2%	/	-1%	/	-11%	/
CCc1ccc(CN2CCN(C(=O)c3cccc(OC)c3OC)CC2)cc1	?	?	-11%	1%	5%[10 µM]	7.9µM*
COc1cccc(-c2cn3nc4c(nc3n2)CCCC4)c1	?	6%	-14%	10µM*	-154%[0.074 µM]	3%
Cc1noc(C)c1C(=O)Nc1sc(C)c(-c2ccccc2)c1C#N	10µM*	?	-29%	-3%	-31%[0.074 µM]	4%
O=C(NCC1CCCCC1)C1CCCN(C(=O)NC2CCCCC2)C1 (configuration not stated)	-3%	5%	-21%	1%	-5%[10 µM]	-26%
COc1ccc(C(=O)C2CCN(C(=S)Nc3ccc(F)cc3)CC2)cc1	-2%	/	/	-1%	2.5µM*	-32%
CCOc1cccc2sc(Cl)nc12	?	-2%[46 µM]	/	-1%	15%[10 µM]	7%
CCN1C(=C(C#N)C#N)C=Cc2cc(C)ccc21	5%	/	/	1%	23%	-22%

Screens from PubChem BioAssay.
